Source: PubChem (National Center for Advancing Translational Sciences (NCATS))
Coupling enz: coupling enzyme interference in Giardia aldolase counter-screen; activity change, negative = inhibition, % at 58.2 µM, hits read low; coupling enzyme system counterscreen, AmpLite Red fluorescence; 290,000 tested, 0.67% active; AID 2472; in the data active = activity change below about -30%
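First, compound is pin-transferred into glyceraldehyde-3-phosphate coupling-enzyme reagent at 57.5 uM final and held 10 min at RT. Next, substrate, coupling system and AmpLite Red are added. After 20 min RT, fluorescence (525/598 nm) is read.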
Tau fluor counter: counter-screen for tau fibril formation inhibitors. tau K18 P301L Alexa594 fluorescence, heparin fibrillization. 280,000 tested, 0.93% active. Potency, µM (titrated, usually from 57.7 µM), for inactives: top-dose activity change, negative = decrease; note: potency is the fitted concentration of half-maximal effect; nearly all actives have a fitted effect of over 55% in size
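Human tau K18 P301L (15 uM unlabeled, 0.24 uM Alexa 594-labeled) in 100 mM sodium acetate pH 7 with 20 uM heparin, 6 hr at 37 C. ThT 30 uM added, 1 hr ambient; Alexa 594 FP and total fluorescence read at 555/632 nm.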
Tau fibril FP: blocks human tau fibril formation measured by polarization; Potency, µM (titrated, usually from 57.7 µM), for the others: at the highest dose activity, negative = inhibition, actives largely listed as inhibitors; P10636; 280,000 tested, 0.39% active; K18 P301L tau heparin fibrillization, Alexa594 FP, 6 h; note: potency is the fitted concentration of half-maximal effect; nearly all actives have a fitted effect of over 55% in size
Target sequence (P10636 561-689 P618L limits assumed): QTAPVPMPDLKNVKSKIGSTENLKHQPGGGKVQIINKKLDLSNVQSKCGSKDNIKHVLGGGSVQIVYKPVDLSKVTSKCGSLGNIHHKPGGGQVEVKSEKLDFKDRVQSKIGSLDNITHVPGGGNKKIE
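Steps: dispense K18 P301L tau (15 uM plus 0.24 uM Alexa 594 tracer, final) in pH 7 sodium acetate; add compound; add heparin (20 uM final); incubate 6 hr, 37 C; add ThT (30 uM final); after 1 hr ambient, read FP.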
Tau ThT inhib: tau fibrillization inhibition (ThT binding). P10636. Potency, µM (top dose mostly 57.4 µM), for inactives: at the top dose activity, negative = inhibition, most hits filed as inhibitors. recombinant tau K18 P301L, heparin-induced fibrillization, ThT fluorescence. 270,000 tested, 2.1% active; note: potency is the fitted concentration of half-maximal effect; nearly all actives have a fitted effect of over 55% in size
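Fibril formation assay: tau K18 P301L at 15 uM with trace Alexa 594 label, heparin inducer 20 uM, pH 7 sodium acetate buffer, 37 C for 6 hr; endpoint ThT signal.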
Sfp inh: Sfp phosphopantetheinyl transferase inhibition; Q9F4F7; Biochemical Sfp PPTase activity, qHTS; Potency, µM, inactives show largest response in the series, negative = inhibition, actives largely listed as inhibitors; 310,000 tested, 3.5% active;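 note: the enzyme is Sfp with the accession as filed and its product quenches rhodamine fluorescence; potency is the fitted concentration of half-maximal effect; 0% = enzyme reaction without inhibitor and -100% = no enzyme wells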
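Fluorescence-quenching assay: 15 nM Sfp-PPTase preincubated 15 min at room temperature with compound, then 5 uM rhodamine-CoA and 12.5 uM BHQ-2-labelled YbbR peptide added. Fluorescence (ex 525/em 598 nm) read at start and after 30 min; difference gives rate.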
G9a inh: G9a (human) methyltransferase inhibition; Q96KQ7; G9a H3K9 monomethylation, AlphaScreen, 2 h; Potency, µM (top dose mostly 102 µM), for the others: at the highest dose activity, negative = inhibition, usual class: inhibitors; 350,000 tested, 8.8% active; AID 504332; note: potency is the fitted concentration of half-maximal effect; nearly all actives have a fitted effect of over 75% in size
Target sequence (Q96KQ7 913-1193 limits assumed): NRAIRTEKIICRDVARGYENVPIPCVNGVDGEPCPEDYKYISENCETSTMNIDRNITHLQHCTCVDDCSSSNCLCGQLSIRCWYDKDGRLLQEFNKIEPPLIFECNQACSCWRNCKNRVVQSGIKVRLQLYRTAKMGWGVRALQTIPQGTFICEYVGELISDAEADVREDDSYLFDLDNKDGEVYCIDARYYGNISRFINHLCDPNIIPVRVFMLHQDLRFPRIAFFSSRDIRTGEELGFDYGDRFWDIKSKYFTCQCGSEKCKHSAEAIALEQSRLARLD
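AlphaScreen detection with an anti-monomethyl H3K9 antibody quantified product after a 2 h room-temperature reaction containing 500 nM biotinylated H3K9 peptide, 20 µM SAM and 20 nM enzyme, which had been preincubated 15 min with compound.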
* marks the source's active call; other numbers are inactive results; u = inconclusive; x = not tested or not shown; [ ] = another dose, or the depositor's remark. Hits are enriched below; roughly 11% of the tested compounds scored in any of these assays. Unless noted, calls come from the whole dose curve; as a rule, active = well fitted curve in the direction sought with a large enough effect; inconclusive = small, poorly fitted or top-dose-only effect, or another doubt; inactive = no such curve, though single readings can be large; an effect the other way counts as inactive or inconclusive. Unless noted, % is set by controls: 0 for no effect and ±100 for the full control effect.

SMILES | Coupling enz | Tau fluor counter | Tau fibril FP | Tau ThT inhib | Sfp inh | G9a inh
CCOc1ccc(Nc2nc(N)c(C(=O)c3ccccc3Cl)s2)cc1 | x | 16µM*[quencher] | 3% | u | x | -33%[59 µM]
CCCC(=O)NC(=S)Nc1ccccc1C(=O)OC | 1 | -5% | -1% | -16% | u | 40µM*
COc1ccccc1Nc1c2c(nc3ccc(NC(=O)c4cccc(OC)c4OC)cc13)CCCC2 | x | u | 4% | u | x | u
Brc1ccc(OCc2ccccc2)c(CNCc2ccncc2)c1 | -12 | 0% | 8% | -5% | 79µM* | -37%[0.0925 µM]
CCOCCCn1c(SCC(=O)Nc2ccccc2)nc2ccccc2c1=O | 0 | x | x | x | 8% | x
CC(=O)c1ccc(Nc2ccc3cc(S(=O)(=O)N4CCCC4)ccc3n2)cc1 | x | 11µM*[quencher] | 22µM* | 5% | x | u
Cc1cc(=O)[nH]c2c(N=Nc3ccc(O)cc3)c(N)nn12 | 2 | -26% | 10% | 8.9µM* | u | u
COc1cccc(-n2c(C)nc3c(cnn3-c3ccc(C)c(C)c3)c2=O)c1 | x | -13% | 3% | -18% | x | 2%[59 µM]
O=Nc1[nH]c(=O)c(/C=C(\O)c2ccccc2)nc1NO | 4 | x | x | x | 27% | 13%
CCN(CC)S(=O)(=O)c1cccc(C(=O)OCC(=O)N2CC(=O)Nc3ccccc32)c1 | 0 | -15% | -10% | -1% | 6% | 20µM*
Cc1cccc(N=C2NN=C(c3ccccc3F)CS2)c1C | 1 | u | -7% | u | 1% | u
Cc1cccc(C(=O)Nc2nnc(S(=O)(=O)N(C)Cc3ccco3)s2)c1 | x | 7% | -10% | 3% | -21% | -16%
C/C=C(\C)CN1CCCC(CO)(Cc2ccccc2)C1 (stereo not given) | 2 | 5% | 1% | 6% | 13% | 4%
COc1cccc(NC(=O)CN(C)C(=O)/C=C/c2cn(Cc3ccccc3)nc2-c2cccnc2)c1 | x | x | x | x | x | -32%
COc1ccc(N2CCN(c3oc(-c4ccccc4OC)nc3C#N)CC2)cc1 | 2 | u | u | u | -15% | 2.5µM*
CCCn1c(CCC(=O)Nc2cc(C(=O)OC)cc(C(=O)OC)c2)nc2cccnc21 | x | -26% | -11% | -4% | x | -18%[59 µM]
CCS(=O)(=O)N1CCC(C(=O)NCCC(C)C)CC1 | x | -6% | -4% | 0% | x | 12%[59 µM]
COc1cccc(NC(=O)c2c(-c3ccc(C)cc3)nnc3ccccc23)c1 | x | -7% | -7% | 3% | x | -2%[59 µM]
O=C(CSc1nc(-c2ccccc2)cn1-c1ccccc1F)Nc1ccc(F)cc1 | x | u | u | -6% | x | u
COC(CN(C(=O)CCl)C(C(=O)NC1CCCC(C)C1C)c1ccc(C)cc1)OC (stereo not given) | 4 | -2% | -1% | -5% | 4% | 50µM*
CCOC(=O)c1sc(=S)n(-c2ccccc2)c1SC | 0 | -21% | -3% | -18% | -12% | 40%[59 µM]
Oc1ccccc1/C=N/n1cnnc1 | 2 | -5% | 6% | -6% | -1% | 50µM*
O=C1S/C(=C\c2ccc(Cl)cc2)C(=O)N1CCn1cnnn1 | 10 | -5% | 12% | -5% | 5% | 34%
O=[N+]([O-])c1ccc(S(=O)(=O)Nc2nnc(C(F)(F)F)s2)cc1 | 8 | x | x | x | 14% | 45µM*
Cc1nc(C)c(-c2csc(Nc3ccc(F)cc3)n2)s1 | -1 | 20µM*[quencher] | u | u | -31% | 20µM*
SMILES | Coupling enz | Tau fluor counter | Tau fibril FP | Tau ThT inhib | Sfp inh | G9a inh
CCN1C(=O)c2cccc3c(N)ccc(c23)C1=O | 3 | x | x | x | -14% | 50µM*
Fc1ccccc1-c1n[nH]c(=S)n1C1CC1 | 1 | x | x | x | -17% | 8.9µM*
N#CC1=C2SCN(c3ccc(F)cc3)CN2C(=O)CC1c1cccc(F)c1 (stereo not given) | -14 | u | u | 16µM* | 1.4µM* | 1.6µM*
COc1ccc(OCc2nn3c(-c4cccc(OC)c4)nnc3s2)cc1 | 4 | -4% | -1% | u | u | u
CCOC(=O)c1cccc(NC(=O)NC2COc3ccccc3C2)c1 (stereo not given) | x | -14% | u | -5% | x | 7%[59 µM]
CCOC(=O)C1CCN(C(=O)Nc2ccc3c(c2)nc(C)n3C)CC1 | -5 | -7% | -7% | -19% | 15% | u
Cc1cccc(OCC(=O)NN2C(=O)C3C4C=CC(O4)C3C2=O)c1 (stereo not given) | -1 | 7% | -1% | -9% | 40µM* | 8.9µM*
COc1cc(/C=C2\SC(=S)N(Nc3ncc(C(F)(F)F)cc3Cl)C2=O)ccc1O | -6 | 14µM*[quencher] | -15% | 16µM* | u | 40µM*
CCOc1ccc(/C=C2\NC(=S)NC2=O)cc1 | 5 | -11% | 2% | -15% | 14% | 45µM*
CN(C)S(=O)(=O)c1ccc(C(=O)NCc2ccc3[nH]c4c(c3c2)CCCC4)cc1 | -1 | u | u | u | 8% | 45µM*
CCOC(=O)N1CCN(c2c(NCCCN(C)c3ccccc3)c(=O)c2=O)CC1 | 1 | -10% | 4% | -6% | 14% | u
COc1ccc(C2=NS(=O)(=O)N(C)C(C(=O)Nc3ccc(OC(F)(F)F)cc3)=C2)cc1 | x | -18% | u | -1% | x | 14µM*
C=CCn1c(SCC(C)=O)nc2scc(-c3ccc(C)o3)c2c1=O | 2 | x | x | x | 50µM* | 45µM*
Cc1cccc2cc(C(c3nnnn3CC3CCCO3)N3CCCc4ccccc43)c(=O)[nH]c12 (stereo not given) | -1 | -14% | -4% | u | 15% | u
CCC(=O)Nc1cc(C(=O)O)ccc1Sc1ccc(C)cc1 | 10 | -3% | -8% | -4% | 12% | u
COc1ccccc1NC(=O)CSc1nnc(-c2ccoc2C)n1C | 1 | x | x | x | 9% | 10%
COc1ccc(NC(=O)CN(C)S(=O)(=O)c2ccc3c(c2)CCCN3C(C)=O)cc1Cl | x | -9% | 2% | -6% | x | 17%[59 µM]
CCCc1n[nH]c(=S)n1Cc1ccco1 | 1 | -4% | 2% | -10% | u | u
N#CC1=C(SCc2ccccc2)NC(=O)CC1c1ccccc1 (stereo not given) | 1 | -13% | -4% | -7% | -6% | -1%[59 µM]
COC(=O)/C=C1\SC(=NC(=O)c2cccc([N+](=O)[O-])c2)NC1=O | 9 | x | x | x | u | 35µM*
